# An excerpt weighted towards active compounds, which were near 18% of everything screened.
# IL-1B inflam inh: qHTS for Inhibitors of Inflammasome Signaling: IL-1-beta AlphaLISA Primary Screen | hit rate 4.7% among 360,000 | THP-1 LPS/ATP IL-1B secretion, AlphaLISA, 16 h; active compounds read low | activity change, % at 57.5 µM; in the data active = activity change below about -50%; inconclusive = mostly about -30% to -49%; note: % is set by controls: 0 for no effect and ±100 for the full control effect
#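 THP-1 cells pretreated 1 hr with compounds (up to 57.5 uM final), then stimulated with LPS (250 ng/mL final) plus ATP (1.25 mM final); secreted IL-1B measured by AlphaLISA after 16 hr, decreased signal indicating inhibition.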
# TDP1 cell noCPT: qHTS for Inhibitors of human tyrosyl-DNA phosphodiesterase 1 (TDP1): qHTS in cells in absence of CPT. hit rate 15% among 420,000. DT40 Tdp1-/- hTDP1 cells, no CPT, ATP luminescence, 48 h. Potency, µM (titrated, usually from 46.2 µM), without a hit: top-dose activity change, negative = growth inhibition, most hits filed as inhibitors. AID 686978, 2013; note: potency is the fitted concentration of half-maximal effect; % is set by controls: 0 for no effect and ±100 for the full control effect; nearly all actives have a fitted effect of over 55% in size
#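 A cellular qHTS used chicken DT40 cells lacking endogenous Tdp1 but carrying stably transfected human TDP1. Compounds were applied without camptothecin, and cell growth kinetics were judged by ATP-dependent luminescence after ≥48 hr.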
# TDP1 block: qHTS Assay for Inhibitors of Tyrosyl-DNA Phosphodiesterase (TDP1); recombinant TDP1, AlphaScreen DNA substrate cleavage; Potency, µM (doses to about 130 µM), without a hit: top-dose activity change, negative = inhibition, actives largely listed as inhibitors; Tyrosyl-DNA phosphodiesterase 1 (Homo sapiens), Q9NUW8; hit rate 0.28% among 350,000; note: potency is the fitted concentration of half-maximal effect; % is set by controls: 0 for no effect and ±100 for the full control effect; nearly all actives have a fitted effect of over 40% in size
# Target sequence (Q9NUW8 whole entry, looked up): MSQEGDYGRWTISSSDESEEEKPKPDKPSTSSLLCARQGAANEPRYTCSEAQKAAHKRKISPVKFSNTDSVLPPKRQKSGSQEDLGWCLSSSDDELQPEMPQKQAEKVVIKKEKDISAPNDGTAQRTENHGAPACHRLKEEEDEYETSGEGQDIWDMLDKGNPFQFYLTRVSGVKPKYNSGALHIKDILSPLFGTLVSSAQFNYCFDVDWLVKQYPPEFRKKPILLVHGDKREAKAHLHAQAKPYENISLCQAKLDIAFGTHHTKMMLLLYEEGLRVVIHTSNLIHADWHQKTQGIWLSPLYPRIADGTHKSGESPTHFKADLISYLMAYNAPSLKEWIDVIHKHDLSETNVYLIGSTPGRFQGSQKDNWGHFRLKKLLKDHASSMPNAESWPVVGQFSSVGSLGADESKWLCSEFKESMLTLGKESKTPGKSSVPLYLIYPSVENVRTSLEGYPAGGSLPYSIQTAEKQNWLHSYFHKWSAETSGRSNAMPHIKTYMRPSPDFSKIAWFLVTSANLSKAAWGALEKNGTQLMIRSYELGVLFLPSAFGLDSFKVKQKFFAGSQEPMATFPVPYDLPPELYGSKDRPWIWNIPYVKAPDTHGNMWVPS
#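 E. coli-derived human Tdp1, 1 nM final. Cpd preinc 15 min RT; substrate 15 nM final, 5 min RT; AS bead mix 10 ug/ml final, 10 min RT. Signal loss = tyrosine-FITC cleavage. No-enzyme wells = max signal.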
# HepG2 tox: qHTS for Inhibitors of TGF-b: Cytotox Counterscreen. Potency, µM (doses to about 46.1 µM), for the others: at the top dose activity change, negative = cytotoxicity, usual class: cytotoxic. hit rate 0.76% among 410,000. HepG2 CAGA-GFP viability, ATP luminescence, 18 h; note: potency is the fitted concentration of half-maximal effect
#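 CellTiter-Glo luminescence gave cytotoxicity after 18 hours at 37 degrees C. The cells were HepG2 CAGA-GFP in 1% FBS DMEM, stimulated with 500 pg/mL TGF-beta after compound addition. %Activity was normalised to no-cell wells (complete cell-killing) and DMSO (no toxicity), and curves were fitted and classified.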
# TGFb inhibitor: qHTS for Inhibitors of TGF-b | HepG2 CAGA-GFP TGF-b/SMAD3 reporter, GFP fluorescence, 18 h; TGF-beta stimulated, 500 pg/mL final | Potency, µM (series often up to 46.1 µM), for the others: at the top dose activity, negative = inhibition, hits mostly inhibitors | hit rate 1.2% among 410,000 | AID 588855, 2011; note: potency is the fitted concentration of half-maximal effect; % is set by controls: 0 for no effect and ±100 for the full control effect; nearly all actives have a fitted effect of over 65% in size
#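 GFP signal (ex488/em500-530) from TGF-beta-stimulated HEPG2 CAGA-GFP cells, 500 pg/mL final, 18 h at 37 degrees C in DMEM plus 1% FBS, normalized to unstimulated and DMSO-stimulated controls.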
# DT40 TDP1 CPT: qHTS for Inhibitors of human tyrosyl-DNA phosphodiesterase 1 (TDP1): qHTS in cells in presence of CPT. hit rate 12% among 420,000. Potency, µM (series often up to 46.2 µM), inactives show at the top dose activity change, negative = growth inhibition, usual class: inhibitors. chicken DT40 Tdp1-/-;hTDP1 cells + 20 nM CPT, ATP luminescence, 48 h; note: potency is the fitted concentration of half-maximal effect; % is set by controls: 0 for no effect and ±100 for the full control effect; nearly all actives have a fitted effect of over 55% in size
#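 Chicken DT40 Tdp1-/- cells complemented with human TDP1, 400 cells/well, exposed to compounds plus 20 nM camptothecin for at least 48 h at 37 C; viability read as ATP content by CellTiter-Glo luminescence.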
# Starred values were filed as active, the others as inactive; ? = inconclusive; · = not tested or not shown. Unless noted, calls come from the whole dose curve; as a rule, active = well fitted curve in the direction sought with a large enough effect; inconclusive = small, poorly fitted or top-dose-only effect, or another doubt; inactive = no such curve, though single readings can be large; an effect the other way counts as inactive or inconclusive.
SMILES,IL-1B inflam inh,TDP1 cell noCPT,TDP1 block,HepG2 tox,TGFb inhibitor,DT40 TDP1 CPT
CCN(CC(=O)Nc1ccc(NC(C)=O)cc1)C(=O)c1ccc(N(C)S(=O)(=O)c2ccc(C)cc2)cc1,9,?,·,6%,10%,26µM*
O=C(N/N=C/c1cc(Br)c(Br)o1)c1cccnc1,6,18µM*,-5%,-2%,-4%,16µM*
COc1ccc(-c2cc(OC(=O)c3ccc(F)cc3)c3c(C)oc(C)c3c(=O)c2)cc1OC,·,?,-2%,-18%,29%,18µM*
COc1cc(O)c(C=Nc2ccccc2NS(=O)(=O)c2ccc(C)cc2)c(OC)c1,30,-23%,·,-23%,-18%,?
O=C(NNC(=O)c1cccnc1SCc1cccc([N+](=O)[O-])c1)c1ccc(F)cc1,-1,12µM*,-1%,9%,-4%,23µM*
Cn1c2ccccc2c(=O)c2ccc(C#Cc3ccc(N)cc3)cc21,-28,16µM*,·,-5%,?,?
Cc1ccc(C(C(=O)NCc2ccco2)N(C(=O)CNC(=O)c2cccs2)c2c(C)cc(C)cc2C)cc1 (stereo not given),77,10µM*,3%,1%,-1%,10µM*
COC1(NS(=O)(=O)c2ccc(Br)cc2)C(C)=CC(=O)C=C1C,34,?,-2%,-2%,-3%,13µM*
CC(C)C(OC(=O)c1nsc(Cl)c1Cl)C(=O)NC1CCCCC1 (stereo not given),3,9%,1%,-3%,9%,-2%
COc1ccc(OC)c(C(=O)COC(=O)COc2ccccc2F)c1,1,-5%,-8%,1%,-7%,?
O=C(NCC[C@H]1CC[C@@H](NC(=O)C2CCC2)[C@@H](CO)O1)c1cc(Cl)cc(Cl)c1,-17,-4%,·,·,·,-25%
Cc1c(NC(=O)COC(=O)c2ncc(Cl)c(Cl)c2Cl)c(=O)n(-c2ccccc2)n1C,-3,-5%,-15%,-8%,16%,-11%
COC(=O)c1ccc(OCC(O)CN(CC(C)C)CC(C)C)cc1 (stereo not given),10,29µM*,4%,10%,-5%,?
CC(=O)OC/C=C(\C)CC/C=C(\C)CC/C=C(\C)CC/C=C(\C)CC/C=C(\C)CC/C=C(\C)CC/C=C(\C)CC/C=C(\C)CCC=C(C)C,·,14%,8%,·,·,10%
Cc1ccc(O)c(C(=O)c2cnc3c(c2)c(-c2ccc(F)cc2)c(C#N)c(=O)n3C)c1,-28,21µM*,8%,-29%,-7%,18µM*
O=C(CSc1nccc(=O)[nH]1)Nc1cc(C(F)(F)F)ccc1N1CCOCC1,20,-10%,·,-1%,-14%,-11%
CC(=O)OCc1c(-c2ccccc2)c2cc([N+](=O)[O-])ccc2n1C,26,1.8µM*,·,-9%,0%,3.7µM*
O=C(c1ccccc1)c1ccc(-c2ccc(O)cc2)cc1,-81*,-27%,3%,-58%,-27%,-1%
Cc1onc(-c2c(F)cccc2Cl)c1C(=O)Nc1ccc(S(=O)(=O)Nc2ncccn2)cc1,30,-5%,1%,3%,-4%,1%
O=C(N/N=C/c1ccco1)C1COc2ccccc2O1 (stereo not given),0,-25%,8%,-1%,2%,-2%
Cc1ccc(CNC(=O)Cn2c(-c3cccs3)cc3cc(Cl)ccc32)cc1,·,23µM*,5%,1%,?,?
COc1cc(CNC2CCCC2)cc(Cl)c1OCc1ccccc1F,-76*,13µM*,1%,11µM*,?,16µM*

# From PubChem BioAssay
